The campaign covered roughly 65,000 compounds. About 640 (0.98%) were called active. The list comes from a sample in which actives are over-represented; it also holds similar structures and randomly drawn compounds. Unmarked numbers belong to inactive results.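 The calls were made as follows: active = inhibition above a set limit, the mean inhibition across every tested compound plus 3 SD (cut at about 29% in these data); inactive = the rest.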

Sequence of 5-hydroxytryptamine receptor 1E (Homo sapiens) (P28566 whole entry, looked up): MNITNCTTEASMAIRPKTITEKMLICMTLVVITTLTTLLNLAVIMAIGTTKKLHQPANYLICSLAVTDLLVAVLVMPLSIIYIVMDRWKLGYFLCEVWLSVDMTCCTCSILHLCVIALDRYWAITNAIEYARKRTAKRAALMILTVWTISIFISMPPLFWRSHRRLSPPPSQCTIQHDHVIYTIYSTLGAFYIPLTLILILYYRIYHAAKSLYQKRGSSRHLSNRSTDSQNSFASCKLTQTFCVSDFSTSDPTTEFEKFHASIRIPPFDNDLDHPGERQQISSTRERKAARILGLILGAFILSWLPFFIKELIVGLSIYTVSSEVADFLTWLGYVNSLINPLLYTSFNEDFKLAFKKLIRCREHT

This assay addresses 5-hydroxytryptamine receptor 1E (Homo sapiens) (UniProt P28566). Kind of assay: blockade of human serotonin 5HT1E receptor – cell-based, HTS, primary screen (AID 571).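 Also: signal is the 460 over 535 nm emission ratio of beta-lactamase substrate; 0% = agonist plus DMSO wells and 100% = wells without agonist.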 The note with it: CHO 5-HT1E Ga15 NFAT-bla reporter, FRET, antagonist; at 6 µM; active compounds read high.
Consider `O=C(O)C1CC=C(Cl)CC1C(=O)NCc1ccccc1` (centres undefined), for which the inhibition (commonly the change of the read-out against control, counted positive when it falls) was -3%.

Turning to `COCCNc1nc(-n2nc(C)cc2C)nc2sc3c(c12)CCCC3`, the inhibition was 22.7%.

`COc1ccccc1-n1nnnc1S(=O)(=O)Cc1ccc(Cl)cc1`: the inhibition was 29.9% (active).

In the case of `Cc1nc2sc(C(c3ccco3)N3CCC4(CC3)OCCO4)c(O)n2n1` (centres undefined), the inhibition was -11.1%.

For `CN(C)c1nc(N)nc(CSc2nnnn2-c2cccc3ccccc23)n1`, the inhibition was 30.2% (active).

For the compound `Cc1ccc(-c2c3c(=O)n(C)c(=O)n(C)c3cn2-c2ccccc2O)cc1`, the inhibition was 4.09%.

As for `COc1ccc(Br)cc1S(=O)(=O)N1CCN=C1C`, the inhibition was -3.84%.

Take `Cn1c(-c2ccco2)nc2cc3ccccc3cc21`: the inhibition was 1.87%.

On to `COc1ccc(N(CC(=O)NC2CCCCCCC2)S(=O)(=O)c2c(C)nn(C)c2C)cc1`, for which the inhibition was -13.7%.

Take `COc1ccccc1N1CCN(Cc2nnnn2CCc2ccccc2)CC1`: the inhibition is -0.82%.

`C=CCSc1nnc(Cn2c(=O)sc3ccccc32)n1C`: the inhibition was 1.57%.

In the case of `COc1c(C)cccc1C(=O)Nc1cc(Cl)ccc1N1CCOCC1`, the inhibition was 0.53%.

`Cc1ccccc1NC(=O)Cc1nnc(SCC(=O)N2CCN(c3ccccc3)CC2)n1C`: the inhibition was 2.63%.

With `O=C(CCSCCc1ccccn1)Nc1nccs1`, the inhibition was -8.42%.

For `CCOc1ccc(Nc2oc(Cc3ccccc3)nc2C#N)cc1`, the inhibition is -1.52%.

Regarding `COc1ccc(N=Cc2c(O)[nH]c3ccccc23)cc1OC`, the inhibition was -3.2%.

In the case of `CCc1nnc(NC(=O)c2nc3nccc(C)n3n2)s1`, the inhibition was -0.48%.

On to `COC(=O)Nc1nc2ccc(Sc3ccccc3)cc2[nH]1`, for which the inhibition is 65.7% (active).

As for `c1ccc(-c2oc3ncnc(N4CCOCC4)c3c2-c2ccccc2)cc1`, the inhibition was -16.4%.

In the case of `CC(=O)NC(C)(C)C1CC=C(C)/C(=N\O)C1` (centres undefined), the inhibition is 6.93%.

Take `COC(=O)C1(S(=O)(=O)C2(C(=O)OC)CCCC2)CCCC1`: the inhibition was -13%.

Take `CC[C@]1(O)CC2CN(CCc3c([nH]c4ccccc34)[C@@](C(=O)OC)(c3cc4c(cc3OC)N(C=O)[C@H]3[C@@](O)(C(=O)OC)[C@H](OC(C)=O)[C@]5(CC)C=CCN6CC[C@]43[C@@H]65)C2)C1` (some centres undefined): the inhibition was 71.9% (active).

`CCCCCCC(=O)N(O)C1CC(=O)N(c2ccccc2)C1=O` (centres undefined): the inhibition was 29% (active).

Take `Cc1ccc(-n2ncc3c(N4CCN(c5ccc(F)cc5)CC4)ncnc32)c(C)c1`: the inhibition was 5.14%.

In the case of `COc1ccc(C(=O)NCCc2ccc(S(N)(=O)=O)cc2)cc1OC`, the inhibition is 12.5%.

As to `Cc1ccccc1NC(=O)c1cc(S(=O)(=O)N2CCOCC2)cs1`, the inhibition is -6.32%.

Take `COC(=O)CNS(=O)(=O)c1ccc(Cc2ccc(S(=O)(=O)NCC(=O)OC)cc2)cc1`: the inhibition was 3.6%.

`CCCc1nc2ccccc2c(C(=O)OCc2nnc(-c3cc(OC)c(OC)c(OC)c3)o2)c1CC`: the inhibition was 23%.

Turning to `CCOc1ccc(NC(=O)Nc2cc(C)on2)cc1`, the inhibition is -2.74%.

As to `O=C(CSc1nnc(-c2c[nH]c3ccccc23)n1-c1ccc(F)cc1)NCc1ccco1`, the inhibition was 6.88%.

Turning to `CCOc1cc(-c2noc(CCC(=O)N3CCOCC3)n2)ccc1OC`, the inhibition is 8.36%.

For the compound `Cc1nn(Cc2ccc(Cl)c(Cl)c2)c(C)c1NC(=O)c1cc(C2CC2)on1`, the inhibition is 34.3% (active).

With `O=C(c1ccco1)N1CCN(CC(=O)N(C2CCCCC2)C2CCS(=O)(=O)C2)CC1` (centres undefined), the inhibition was 16.6%.

As to `COC(=O)c1ccc(CSc2nc3ccccc3c(=O)n2-c2cccc(OC)c2)o1`, the inhibition is 39.7% (active).

As to `COCCOC(=O)C1=C(C)NC(=O)CC1c1cc2c(cc1Br)OCO2` (centres undefined), the inhibition was -1.17%.

On to `Cc1nnc(SCC(=O)NCc2cccs2)[nH]c1=O`, for which the inhibition was 2.95%.

For `Cc1ccc(-n2ncc3c(=O)[nH]cnc32)c(C)c1`, the inhibition is 13%.

Regarding `CC1(C)CC(=O)C=C(NCCCNC2CCCCC2)C1`, the inhibition is 7.98%.

Turning to `CCCCCC(=O)Nc1ccc2oc(-c3ccncc3)nc2c1`, the inhibition was 4%.

As to `CC(NC(=O)c1ccco1)C(=O)Nc1nc(-c2ccccn2)cs1` (centres undefined), the inhibition was -4.44%.

Consider `Nc1ccc(-c2nnc(-c3ccc(-c4ccccc4)cc3)o2)cc1`, for which the inhibition is -0.45%.

As for `O=C(CN1CCN(S(=O)(=O)/C=C/c2ccccc2)CC1)NC(=O)NCc1ccco1`, the inhibition was 4.51%.

For `CC1CCCC(C)N1CCCNC(=O)c1cc2c(=O)n(C)c3ccccc3c2n1C` (centres undefined), the inhibition was -8.37%.

As for `COc1ccc(Nc2cc(C)nc(-n3nc(C)cc3C)n2)cc1`, the inhibition was 49% (active).

With `Cc1nnc2sc(-c3ccco3)nn12`, the inhibition is -3.05%.

Consider `COc1ccc(-c2nnco2)cc1OC`, for which the inhibition was 3.01%.

Consider `O=C(CC1CCCCC1)Nc1c2c(nn1-c1ccc(F)cc1)CS(=O)(=O)C2`, for which the inhibition is 3.57%.

For `CCC(=O)Nc1ccc(C(=O)CSc2nnc(CNc3ccc(Cl)cc3)o2)cc1OC`, the inhibition is 1.52%.

With `CCc1nc(N2CCN(c3nc(C)cc(C)n3)CC2)c2oc3ccccc3c2n1`, the inhibition is 4.92%.

The values are drawn from PubChem BioAssay AID571 (The Scripps Research Institute Molecular Screening Center, 2007).
